From the supplement of paper PMC6411743
± gives the standard deviation of the averaged measurements. Of roughly 5,400 targets only a part is listed; those with the largest changes were picked by preference.

Compound: Nc1nc2c(ncn2[C@@H]2O[C@H](COP(=O)(O)OP(=O)(O)OP(=O)(O)O)[C@@H](O)[C@H]2O)c(=O)[nH]1 [guanosine triphosphate]
Test: NP40-soluble protein abundance relative to vehicle (solubility fold change) (ratio); higher = more soluble protein in presence of GTP
Protocol: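 Solubility proteome profiling in Jurkat crude lysate. Lysate was treated with Mg-GTP (0.1-10 mM) for 10 min at room temperature and 3 min at 37 °C, then solubilised with 0.8% NP40 and benzonase, followed by ultracentrifugation. Proteins were quantified by TMT10 LC-MS/MS; the value is the NP40-soluble abundance relative to the NP40-processed vehicle, from 3 independent experiments.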

Sequence of UniProt Q16881 (Q16881 whole entry, one chain of several): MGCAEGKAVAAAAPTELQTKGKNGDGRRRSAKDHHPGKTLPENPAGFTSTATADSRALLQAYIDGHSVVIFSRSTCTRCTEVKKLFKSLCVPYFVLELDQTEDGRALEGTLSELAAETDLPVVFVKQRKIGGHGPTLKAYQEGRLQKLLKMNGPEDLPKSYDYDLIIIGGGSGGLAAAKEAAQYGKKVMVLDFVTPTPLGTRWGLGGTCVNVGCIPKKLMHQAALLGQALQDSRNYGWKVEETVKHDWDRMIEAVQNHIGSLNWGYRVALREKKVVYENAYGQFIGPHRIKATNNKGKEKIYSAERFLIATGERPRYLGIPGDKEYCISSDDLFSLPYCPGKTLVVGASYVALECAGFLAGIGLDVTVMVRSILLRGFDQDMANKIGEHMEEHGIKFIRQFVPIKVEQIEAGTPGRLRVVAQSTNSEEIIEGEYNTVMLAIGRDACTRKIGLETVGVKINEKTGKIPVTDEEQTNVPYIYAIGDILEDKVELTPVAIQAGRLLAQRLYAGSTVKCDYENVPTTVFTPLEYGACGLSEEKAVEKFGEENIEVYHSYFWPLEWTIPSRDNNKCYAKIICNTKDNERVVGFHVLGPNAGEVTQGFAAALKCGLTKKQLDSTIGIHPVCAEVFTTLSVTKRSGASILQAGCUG
Sequence of UniProt Q6NVY1 (Q6NVY1 whole entry, one chain of several): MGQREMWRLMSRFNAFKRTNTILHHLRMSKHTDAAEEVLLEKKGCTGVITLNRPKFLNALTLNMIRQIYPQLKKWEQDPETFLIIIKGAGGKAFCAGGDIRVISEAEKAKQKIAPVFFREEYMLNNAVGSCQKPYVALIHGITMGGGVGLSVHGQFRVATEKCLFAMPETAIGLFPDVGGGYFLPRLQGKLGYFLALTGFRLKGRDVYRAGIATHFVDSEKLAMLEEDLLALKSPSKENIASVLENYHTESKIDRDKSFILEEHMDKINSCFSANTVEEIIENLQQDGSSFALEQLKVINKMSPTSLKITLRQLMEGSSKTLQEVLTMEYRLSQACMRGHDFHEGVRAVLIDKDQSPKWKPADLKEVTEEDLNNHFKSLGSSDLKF
Sequence of UniProt Q9H4A3 (Q9H4A3 whole entry, looked up, one chain of several): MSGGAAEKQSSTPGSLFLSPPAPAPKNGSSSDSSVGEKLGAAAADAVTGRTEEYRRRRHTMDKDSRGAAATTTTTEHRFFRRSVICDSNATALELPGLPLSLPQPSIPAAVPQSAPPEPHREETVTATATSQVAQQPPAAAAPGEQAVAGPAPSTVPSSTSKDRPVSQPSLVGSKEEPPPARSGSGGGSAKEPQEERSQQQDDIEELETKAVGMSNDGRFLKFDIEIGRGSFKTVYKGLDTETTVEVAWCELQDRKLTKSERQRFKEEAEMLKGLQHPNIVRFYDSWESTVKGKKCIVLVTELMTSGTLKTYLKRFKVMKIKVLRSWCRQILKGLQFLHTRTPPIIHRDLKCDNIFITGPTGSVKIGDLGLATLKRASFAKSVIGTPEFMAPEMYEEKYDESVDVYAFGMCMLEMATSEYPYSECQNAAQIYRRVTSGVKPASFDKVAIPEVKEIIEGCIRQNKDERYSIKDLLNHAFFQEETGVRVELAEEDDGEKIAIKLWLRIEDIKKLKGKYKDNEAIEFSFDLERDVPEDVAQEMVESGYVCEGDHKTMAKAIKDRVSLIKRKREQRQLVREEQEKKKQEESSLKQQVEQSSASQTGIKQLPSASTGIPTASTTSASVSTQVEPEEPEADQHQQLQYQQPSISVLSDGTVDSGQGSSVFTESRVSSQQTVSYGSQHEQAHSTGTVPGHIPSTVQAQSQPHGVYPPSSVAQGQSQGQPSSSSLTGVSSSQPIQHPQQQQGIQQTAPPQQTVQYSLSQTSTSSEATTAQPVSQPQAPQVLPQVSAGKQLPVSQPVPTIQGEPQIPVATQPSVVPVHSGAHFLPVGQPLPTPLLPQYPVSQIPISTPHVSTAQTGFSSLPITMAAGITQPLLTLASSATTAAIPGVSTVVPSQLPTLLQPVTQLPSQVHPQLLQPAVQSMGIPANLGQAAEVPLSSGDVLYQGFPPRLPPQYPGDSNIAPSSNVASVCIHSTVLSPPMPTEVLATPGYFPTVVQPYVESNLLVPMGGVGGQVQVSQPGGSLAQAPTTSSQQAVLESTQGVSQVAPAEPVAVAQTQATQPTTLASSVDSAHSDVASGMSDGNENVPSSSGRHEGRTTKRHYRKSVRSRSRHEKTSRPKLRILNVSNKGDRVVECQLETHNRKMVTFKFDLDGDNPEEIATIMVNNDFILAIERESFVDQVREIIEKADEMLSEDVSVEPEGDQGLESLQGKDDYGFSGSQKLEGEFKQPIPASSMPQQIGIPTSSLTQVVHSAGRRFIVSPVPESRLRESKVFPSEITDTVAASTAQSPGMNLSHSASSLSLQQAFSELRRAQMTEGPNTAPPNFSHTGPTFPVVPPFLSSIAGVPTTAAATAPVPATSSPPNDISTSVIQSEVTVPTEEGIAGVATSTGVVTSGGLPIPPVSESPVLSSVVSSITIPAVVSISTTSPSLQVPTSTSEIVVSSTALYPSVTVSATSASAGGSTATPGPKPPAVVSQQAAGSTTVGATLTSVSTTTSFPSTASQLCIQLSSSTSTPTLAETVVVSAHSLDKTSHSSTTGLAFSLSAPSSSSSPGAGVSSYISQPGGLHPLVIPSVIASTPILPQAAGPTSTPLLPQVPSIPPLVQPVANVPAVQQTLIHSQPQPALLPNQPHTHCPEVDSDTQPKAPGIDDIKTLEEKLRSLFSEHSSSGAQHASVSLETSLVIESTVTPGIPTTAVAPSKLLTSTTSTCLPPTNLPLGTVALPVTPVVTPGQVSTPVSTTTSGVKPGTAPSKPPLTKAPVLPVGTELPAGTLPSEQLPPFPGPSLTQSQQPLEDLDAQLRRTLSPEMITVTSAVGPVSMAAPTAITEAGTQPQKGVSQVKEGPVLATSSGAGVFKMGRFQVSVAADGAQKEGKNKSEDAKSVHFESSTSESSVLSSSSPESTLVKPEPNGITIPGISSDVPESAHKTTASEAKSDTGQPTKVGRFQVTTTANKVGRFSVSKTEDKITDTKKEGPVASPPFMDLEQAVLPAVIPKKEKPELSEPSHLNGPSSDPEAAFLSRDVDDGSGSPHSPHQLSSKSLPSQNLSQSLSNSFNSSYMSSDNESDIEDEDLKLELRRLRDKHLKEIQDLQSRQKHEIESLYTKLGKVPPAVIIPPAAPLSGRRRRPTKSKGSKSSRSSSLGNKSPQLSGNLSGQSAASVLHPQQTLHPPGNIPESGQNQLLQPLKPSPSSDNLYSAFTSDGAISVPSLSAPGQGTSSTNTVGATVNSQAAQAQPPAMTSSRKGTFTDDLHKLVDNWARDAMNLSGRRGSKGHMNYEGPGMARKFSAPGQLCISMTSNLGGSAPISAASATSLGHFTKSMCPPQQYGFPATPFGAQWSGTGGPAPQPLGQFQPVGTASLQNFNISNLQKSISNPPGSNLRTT

Target	NP40-soluble protein abundance (concentration: 0.1mM)	NP40-soluble protein abundance (concentration: 0.5mM)	NP40-soluble protein abundance (concentration: 1mM)	NP40-soluble protein abundance (concentration: 2mM)	NP40-soluble protein abundance (concentration: 4mM)	NP40-soluble protein abundance (concentration: 6mM)	NP40-soluble protein abundance (concentration: 8mM)	NP40-soluble protein abundance (concentration: 10mM)
A6NFX8|Q9UKK9 (UniProt Q9UKK9)	1.05 ± 0.036	1.04 ± 0.07	0.987 ± 0.036	0.994 ± 0.079	0.968 ± 0.046	0.942 ± 0.052	0.93 ± 0.018	0.93 ± 0.01
A0A087WSW9|A0A087WSY9|E9PIR7|F8W809|Q16881|Q16881-2|Q16881-3|Q16881-4|Q16881-5|Q16881-6 (UniProt Q16881)	0.99 ± 0.03	1.01 ± 0.041	0.918 ± 0.026	0.928 ± 0.049	0.88 ± 0.037	0.9 ± 0.041	0.847 ± 0.022	0.854 ± 0.059
H0YEN5|P15880 (UniProt P15880)	0.979 ± 0.063	1.01 ± 0.1	0.965 ± 0.14	0.936 ± 0.19	0.848 ± 0.21	0.836 ± 0.21	0.738 ± 0.17	0.774 ± 0.2
A0A087WXI1|Q6NVY1 (UniProt Q6NVY1)	0.948 ± 0.045	0.945 ± 0.042	0.909 ± 0.082	0.875 ± 0.083	0.863 ± 0.087	0.867 ± 0.092	0.861 ± 0.096	0.841 ± 0.096
F5GWT4|Q9H4A3|Q9H4A3-2|Q9H4A3-5|Q9H4A3-6|Q9H4A3-7 (UniProt Q9H4A3)	0.963 ± 0.058	0.99 ± 0.079	1 ± 0.081	0.96 ± 0.07	0.973 ± 0.061	0.978 ± 0.066	0.999 ± 0.074	0.994 ± 0.082
